Data from PubChem BioAssay (NCI).
Compounds without any hit were thinned out: in the full panel of roughly 83,000, 20% have a hit.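 Results are percent growth after 48 hours of single-concentration exposure. 100 means growth as in untreated cells, lower positive values show inhibition; negative values down to -100 show cell death.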 Values without a mark were called inactive. Activity calls are given as the source filed them. Rule for the calls: active = growth percent below 10; inactive = the rest.

Each compound was assayed on HL-60(TB) leukemia (assay: NCI-60 one-dose screen, 48 h (100 = growth as untreated, 0 = no growth, -100 = all killed)). Conditions: 10 µM unless noted.

In order of falling growth:
1. COc1ccc(-n2c(C(O)c3ccccc3)nn(CN3CCOCC3)c2=S)cc1 (stereo not given)  126%
2. CC12CCC3C(CCC4CC(=O)/C(=C\O)CC43C)C1CCC(=O)O2 (stereo not given)  111%
3. C[N+](C)(C)CCOC(OCC[N+](C)(C)C)(c1ccccc1)c1ccccc1  110%
4. N#Cc1c(Cl)nc(SCC2CO2)nc1-c1ccccc1 (stereo not given)  105%
5. COc1ccc(OC)c([N+](=O)[O-])c1C(=O)CNC(C)=O  104%
6. O=C(Nc1ccc2c(c1)C(=O)c1ccccc1-2)c1ccccc1  101%
7. CC(C)C1=C[C@@]23CC[C@@H]4[C@](C)(CCC[C@@]4(C)C(=O)N4CCCNCC4)[C@H]2C[C@@H]1[C@H]1C(=O)CCC(=O)[C@H]13  100%
8. COCCn1cc(-c2nc(-c3cn(CCOC)c4ncccc34)cs2)c2cc(F)ccc21  97.8%
9. Cc1noc(C)c1-c1ccc2nc(NC(=O)[C@H]3CCN(C#N)C3)cn2c1  95.9%
10. C=C1C(=O)C2CCC1C2 (stereo not given)  95.9%
11. Cn1cc(-c2csc(-c3cn(C)c4ncccc34)n2)c2cccnc21  95.2%
12. CCN1C(=O)C(C)C=C(C)C=C1C (stereo not given)  94.4%
13. COc1cccc(NC(=O)c2sc3nc(C)c(C(=O)c4ccccc4)cc3c2N)c1  93.5%
14. COc1ccc(C2OC(N)=C(O)C2=O)cc1OC (stereo not given)  92.6%
15. O=C(O)c1c[nH]c2ccccc2c1=O  91.2%
16. O=C1OCCCCCCCCCC#Cc2ccccc21  88.7%
17. COC1CC2CCC(C)C(O)(O2)C(=O)C(=O)N2CCCCC2C(=O)OC(C(C)CC2CCC(O)C(OC)C2)CC(=O)C(C)C=C(C)C(O)C(OC)C(=O)C(C)CC(C)/C=C/C=C/C=C1C (stereo not given)  86.6%
18. O=C(N=Nc1c(O)[nH]c2ccc(Br)cc12)c1cc(-c2ccccc2)on1  84.9%
19. COc1cc(N2C(=O)C=CC2=O)ccc1N1C(=O)C=CC1=O  82.9%
20. COc1nc(/C=C\Nc2ccc3c(c2)OCCOCCOCCOCCO3)nc(OC)n1  65.4%
21. Oc1ccccc1/C=N/NC(=S)NC1CC2C=CC1C2 (stereo not given)  58.3%
22. O=C(Nc1ncccc1OCc1ccccc1)NC1CCCCCC1  57.7%
23. CC(=O)c1cc2c(N)c(C(=O)Nc3cccc(F)c3C)sc2nc1C  57.1%
24. COC(=O)[C@@H]1CCCN1C(=O)[C@@H]1CCCN1C(=O)[C@H](Cc1ccccc1)NC(=S)Nc1cc(C(F)(F)F)cc(C(F)(F)F)c1  55.7%
25. Cc1c2cc[nH]c(=O)c2c(C)c2c1[nH]c1ccc(OC(=O)c3ccccc3)cc12  51.3%
26. C/C(=C(/c1ccc(O)cc1)c1ccc(OCCN2CCCC2)cc1)c1ccccc1  45.1%
27. C[C@@H]1COC(Nc2ccc3ncnc(Nc4ccc(OCc5nccs5)c(Cl)c4)c3c2)=N1  31.3%
28. COc1cc2cn3c4ccc(O)cc4nc(N)c3c2cc1OC  24.5%
29. Cc1nc2c(-c3cnc(N)nc3)nc(N3CCOCC3)nc2n1C(C)C  10.8%

For `COCC(=O)NNc1[nH]c(-c2ccc(OC)cc2)cc1C#N`, the growth was 6.53% (active).
For `C[C@H]1[C@H](C)CC[C@]2(C(=O)O)CC[C@]3(C)C(=CC[C@@H]4[C@@]5(C)C/C(=C/c6cccnc6)[C@H](O)C(C)(C)[C@@H]5CC[C@]43C)[C@H]12`, the growth was -16.5% [100 µM] (active).
With `NC(N)=N/N=C(/c1ccccc1)c1ccc(F)cc1` the growth was -70.6% (active).
In the case of `COc1cccc(Sc2ccc([N+](=O)[O-])c3no[n+]([O-])c23)c1`, the growth is reported as 2.91% (active).
For `O=C1Nc2ccccc2/C1=C/C(=N/c1nnc(-c2ccccc2)s1)c1ccccc1`, the growth was -32.9% (active).
For `CN1CCN(CCOc2ccc(-c3cnc4c(-c5ccc(F)cc5)cnn4c3)cc2)CC1`, the growth was 2.46% (active).
In the case of `CCN(CC)CCCC(C)Nc1cnc(C(=O)Nc2ccc(Cl)c3cccnc23)cn1` (stereo not given), the growth is reported as -63.3% (active).
In the case of `CCCc1n(Cc2ccc3ccccc3c2)cc[n+]1Cc1ccc2ccccc2c1`, the growth is reported as -53.1% (active).
For `O=S(=O)(Nc1ccc(Br)cc1)c1ccc(-c2cnc(C3CC3)o2)cc1`, the growth was -36% (active).
`COc1ccc(/C=C/c2nc(N3CCOCC3)c3cc(F)c(F)cc3n2)cc1OC` was tested, and the growth was -2.81% (active).
`CC[C@H](Nc1nc(N)nc(C2CC2)c1C#N)c1nc2cccc(NCc3ccc(C(=O)NO)cc3)c2c(=O)n1-c1ccccc1` was tested, and the growth was -19.3% (active).
